According to PubChem BioAssay AID1159580 (chemical genetic matrix, 2015):
Several values for one entry are separate records, joined by “and”; a condition that tells them apart may be missing. Equal values may be shown once. Hit rate of the full screen: of about 5,500 compounds, about 2,000 (36%) were called active. About 18% were inconclusive and are not listed. Cut-off read from the data, not from the text of the source: active = normalized growth mostly below about 0.91 (no sharp cut-off); inconclusive = no clear call, values can overlap the other calls; inactive = mostly above about 0.92. Some of the results follow.

Experiment: chemical genetic growth profiling, strain panel (AID 1159580);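 note: tested at 20 µM; growth read once vehicle control cultures reached saturation at 30 °C; 1 = growth at the plate median or of vehicle wells; lower values mean less growth of the strain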
Conditions: S. cerevisiae deletion strains, growth OD

Measured: normalized growth

COc1c(O)cc2oc3cc(O)c(CC=C(C)C)c(O)c3c(=O)c2c1CC=C(C)C
inactive: locus YAL021C, strain ccr4, active compounds read low 1 | locus YAL026C, strain drs2, active compounds read low 0.982 | locus YAL030W, strain snc1, active compounds read low 0.984 | locus YBR009C, strain hhf1, active compounds read low 0.983 | locus YBR023C, strain chs3, active compounds read low 0.923 | locus YBR171W, strain sec66, active compounds read low 1.02 | locus YBR279W, strain paf1, active compounds read low 0.968 | locus YCL011C, strain gbp2, active compounds read low 0.912 | locus YCL016C, strain dcc1, active compounds read low 0.957 | locus YCL061C, strain MRC1, active compounds read low 0.991 | locus YCL069W, strain vba3, active compounds read low 1.01 | locus YCR088W, strain abp1, active compounds read low 1 | locus YDL005C, strain med2, active compounds read low 1.05 | locus YDL040C, strain nat1, active compounds read low 1 | locus YDL185W, strain tfp1, active compounds read low 0.916 | locus YDR001C, strain nth1, active compounds read low 1.01 | locus YDR297W, strain sur2, active compounds read low 0.923 | locus YDR334W, strain swr1, active compounds read low 0.999 | locus YDR335W, strain msn5, active compounds read low 0.957 | locus YEL003W, strain gim4, active compounds read low 0.937 | locus YEL037C, strain rad23, active compounds read low 1 | locus YEL061C, strain CIN8 (second series), active compounds read low 1.01 | locus YER016W, strain bim1, active compounds read low 0.969 | locus YER110C, active compounds read low 0.952 | locus YER111C, strain swi4, active compounds read low 1.02 | locus YFR010W, strain ubp6, active compounds read low 0.978 | locus YGL167C, strain pmr1, active compounds read low 1.01 | locus YGL173C, strain kem1, active compounds read low 0.979 | locus YGL227W, strain vid30, active compounds read low 1 | locus YGL240W, strain doc1, active compounds read low 0.887 | locus YGL253W, strain hxk2, active compounds read low 0.99 | locus YGR252W, strain gcn5, active compounds read low 0.833 | locus YHR013C, strain ard1, active compounds read low 0.985 | locus YHR027C, strain rpn1, active compounds read low 0.969 | locus YHR142W, strain chs7, active compounds read low 0.89 | locus YIL073C, strain SPO22, active compounds read low 0.695 | locus YJL092W, strain hpr5, active compounds read low 1 | locus YJL115W, strain asf1, active compounds read low 1.03 | locus YJL154C, strain vps35, active compounds read low 1.04 | locus YJL168C, strain set2, active compounds read low 0.948 | locus YJL187C, strain SWE1, active compounds read low 0.936 | locus YJR066W, strain TOR1, active compounds read low 0.891 | locus YKL009W, strain mrt4, active compounds read low 0.885 | locus YKL068W, active compounds read low 0.947 | locus YKL160W, strain elf1, active compounds read low 0.904 | locus YKR026C, strain gcn3, active compounds read low 1 | locus YKR091W, strain srl3, active compounds read low 1.01 | locus YLL001W, strain dnm1, active compounds read low 0.963 | locus YLL026W, active compounds read low 1 | locus YLL041C, strain sdh2, active compounds read low 0.986 | locus YLR102C, strain apc9, active compounds read low 0.93 | locus YLR258W, strain gsy2, active compounds read low 0.939 | locus YLR342W, strain FKS1, active compounds read low 0.944 | locus YLR357W, strain rsc2, active compounds read low 0.957 | locus YLR370C, strain arc18, active compounds read low 0.982 | locus YLR384C, strain iki3, active compounds read low 0.983 | locus YML124C, strain tub3, active compounds read low 0.938 | locus YMR125W, strain sto1, active compounds read low 1.01 | locus YMR129W, active compounds read low 0.974 | locus YMR231W, strain pep5, active compounds read low 1 | locus YNL183C, strain NPR1, active compounds read low 0.887 | locus YNL209W, strain ssb2, active compounds read low 0.968 | locus YNL248C, strain rpa49, active compounds read low 0.994 | locus YNL322C, strain KRE1 (second series), active compounds read low 0.995 | locus YNR049C, strain mso1, active compounds read low 0.967 | locus YOL012C, strain htz1 0.271 | locus YOR001W, strain rrp6, active compounds read low 0.916 | locus YOR070C, strain gyp1, active compounds read low 0.95 | locus YOR080W, strain dia2, active compounds read low 0.984 | locus YOR083W, strain WHI5, active compounds read low 0.941 | locus YOR106W, strain vam3, active compounds read low 0.916 | locus YOR265W, strain rbl2, active compounds read low 0.964 | locus YOR270C, strain vph1, active compounds read low 0.881 | locus YOR290C, strain snf2, active compounds read low 0.912 | locus YOR316C, strain cot1, active compounds read low 0.927 | locus YPL078C, strain atp4, active compounds read low 0.991 | locus YPL106C, strain sse1, active compounds read low 0.856 | locus YPL240C, strain hsp82, active compounds read low 0.951 | locus YPR119W, strain clb2, active compounds read low 0.931 | locus YPR141C, strain kar3, active compounds read low 0.96
active: locus YAL013W, strain DEP1, active compounds read low 0.346 | locus YBR021W, strain FUR4, active compounds read low 0.578 | locus YBR229C, strain ROT2, active compounds read low 0.913 | locus YBR231C, strain swc5, active compounds read low 0.851 | locus YCL029C, strain bik1, active compounds read low 0.773 | locus YDL035C, strain GPR1, active compounds read low 0.611 | locus YDL074C, strain BRE1, active compounds read low 0.242 | locus YDL101C, strain DUN1, active compounds read low 0.633 | locus YDL192W, strain arf1, active compounds read low 0.579 | locus YDR069C, strain doa4, active compounds read low 0.89 | locus YDR101C, strain arx1, active compounds read low 0.799 | locus YDR137W, strain rgp1, active compounds read low 0.501 | locus YDR159W, strain sac3, active compounds read low 0.749 | locus YDR162C, strain NBP2, active compounds read low 0.543 | locus YDR195W, strain ref2 0.57 | locus YDR318W, strain mcm21, active compounds read low 0.79 | locus YDR388W, active compounds read low 0.833 | locus YDR392W, strain spt3, active compounds read low 0.673 | locus YDR502C, strain sam2, active compounds read low 0.771 | locus YEL061C, strain CIN8, active compounds read low 0.68 | locus YER015W, strain faa2, active compounds read low 0.901 | locus YER155C, strain BEM2 (second series), active compounds read low 0.704 | locus YER155C, strain BEM2, active compounds read low 0.388 | locus YER167W, strain BCK2, active compounds read low 0.792 | locus YGL078C, strain dbp3, active compounds read low 0.878 | locus YGL086W, strain mad1, active compounds read low 0.681 | locus YGL248W, strain PDE1, active compounds read low 0.67 | locus YGR135W, strain pre9, active compounds read low 0.77 | locus YHR030C, strain SLT2, active compounds read low 0.538 and 0.687 | locus YHR079C, strain IRE1 (second series), active compounds read low 0.918 | locus YHR079C, strain IRE1, active compounds read low 0.56 | locus YHR094C, strain hxt1, active compounds read low 0.901 | locus YHR129C, strain ARP1, active compounds read low 0.545 | locus YHR200W, strain rpn10, active compounds read low 0.78 | locus YIL066C, strain RNR3, active compounds read low 0.553 | locus YIL125W, strain kgd1, active compounds read low 0.744 | locus YIR030C, strain dcg1, active compounds read low 0.867 | locus YJL095W, strain BCK1, active compounds read low 0.307 and 0.797 | locus YJL129C, strain trk1, active compounds read low 0.774 | locus YJL134W, strain LCB3, active compounds read low 0.833 | locus YJL164C, strain tpk1, active compounds read low 0.894 | locus YJL166W, strain qcr8, active compounds read low 0.819 | locus YJL187C, strain SWE1 (second series), active compounds read low 0.518 | locus YJR043C, strain POL32, active compounds read low 0.538 | locus YKL085W, strain MDH1 (second series), active compounds read low 0.724 | locus YKL085W, strain MDH1, active compounds read low 0.724 | locus YKL190W, strain CNB1, active compounds read low 0.548 | locus YKR001C, strain vps1, active compounds read low 0.365 | locus YLR027C, strain aat2, active compounds read low 0.916 | locus YLR039C, strain RIC1, active compounds read low 0.263 | locus YLR058C, strain SHM2, active compounds read low 0.642 | locus YLR113W, strain HOG1, active compounds read low 0.426 | locus YLR262C, strain YPT6 (second series), active compounds read low 0.667 | locus YLR262C, strain YPT6, active compounds read low 0.399 | locus YLR268W, strain sec22, active compounds read low 0.704 | locus YLR320W, strain mms22, active compounds read low 0.843 | locus YLR330W, strain CHS5, active compounds read low 0.534 | locus YLR342W, strain FKS1 (second series), active compounds read low 0.591 | locus YLR371W, strain rom2, active compounds read low 0.358 | locus YLR418C, strain cdc73, active compounds read low 0.259 | locus YML016C, strain PPZ1, active compounds read low 0.674 | locus YML032C, strain rad52, active compounds read low 0.838 | locus YMR058W, strain fet3, active compounds read low 0.9 | locus YMR078C, strain ctf18, active compounds read low 0.903 | locus YMR205C, strain PFK2, active compounds read low 0.822 | locus YMR223W, strain ubp8, active compounds read low 0.786 | locus YMR263W, strain SAP30, active compounds read low 0.726 | locus YMR307W, strain GAS1, active compounds read low 0.474 | locus YNL067W, strain RPL9B, active compounds read low 0.719 | locus YNL071W, strain lat1, active compounds read low 0.562 | locus YNL153C, strain GIM3, active compounds read low 0.625 | locus YNL233W, strain BNI4, active compounds read low 0.51 | locus YNL250W, strain rad50, active compounds read low 0.862 | locus YNL271C, strain bni1, active compounds read low 0.883 | locus YNL298W, strain CLA4, active compounds read low 0.831 | locus YNL307C, strain MCK1, active compounds read low 0.385 | locus YNR052C, strain pop2, active compounds read low 0.781 | locus YOL006C, strain TOP1, active compounds read low 0.279 | locus YOL147C, strain pex11, active compounds read low 0.694 | locus YOR061W, strain CKA2, active compounds read low 0.707 | locus YOR069W, strain VPS5, active compounds read low 0.735 | locus YOR136W, strain idh2, active compounds read low 0.899 | locus YOR144C, strain elg1, active compounds read low 0.755 | locus YOR184W, strain ser1, active compounds read low 0.331 | locus YOR231W, strain MKK1, active compounds read low 0.531 | locus YPL051W, strain arl3, active compounds read low 0.782 | locus YPL055C, strain LGE1, active compounds read low 0.274 | locus YPL256C, strain CLN2, active compounds read low 0.741 | locus YPR163C, strain tif3, active compounds read low 0.544 | locus YPR167C, strain met16, active compounds read low 0.786 | strain wtn01, active compounds read low 0.697
